Screening results deposited in PubChem BioAssay by National Center for Advancing Translational Sciences (NCATS).
GLP1R cytotox: qHTS of GLP-1 Receptor Inverse Agonists: Cytotox Screen; HEK293 cAMP-luciferase reporter cells, luminescence, 24 h; Potency, µM (top dose mostly 38.3 µM), usual class: inhibitors; 0.13% of 410,000 active; AID 624418, 2012;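 also: loss of luciferase light is scored as toxicity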
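Luminescence readout: signal drop marks cytotoxicity. Plated cells grew 12 h at 37 °C, 5% CO2, received 23 nL compound for 24 h, then got luciferase reagent, read after 12 min at RT.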
GLP-1R agonist: qHTS of GLP-1 Receptor Agonists | Glucagon-like peptide 1 receptor (Homo sapiens), P43220 | HEK293 GLP-1R CRE-luciferase, luminescence, 4-6 h; cells express a hypersensitive GLP-1R form | Potency, µM (top dose mostly 45.6 µM), usual class: activators | 0.007% of 380,000 active | AID 624172, 2012
Target sequence (P43220 whole entry, looked up): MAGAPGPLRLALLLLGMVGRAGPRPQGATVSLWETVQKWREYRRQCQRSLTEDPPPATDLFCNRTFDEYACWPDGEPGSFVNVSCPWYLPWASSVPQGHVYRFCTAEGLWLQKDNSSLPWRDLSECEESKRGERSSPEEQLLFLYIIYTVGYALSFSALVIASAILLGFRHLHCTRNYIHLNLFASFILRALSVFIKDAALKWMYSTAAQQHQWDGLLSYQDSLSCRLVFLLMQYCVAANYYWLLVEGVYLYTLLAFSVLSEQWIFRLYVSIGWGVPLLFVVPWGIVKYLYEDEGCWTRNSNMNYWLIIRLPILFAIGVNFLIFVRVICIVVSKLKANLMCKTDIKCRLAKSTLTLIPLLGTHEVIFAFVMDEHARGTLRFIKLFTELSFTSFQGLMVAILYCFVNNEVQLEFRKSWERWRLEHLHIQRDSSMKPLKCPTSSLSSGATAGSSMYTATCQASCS
GLP1R inv ag: qHTS of GLP-1 Receptor Inverse Agonists (Inhibition Mode). Potency, µM (series often up to 38.3 µM), hits mostly inhibitors. Glucagon-like peptide 1 receptor (Homo sapiens), P43220. 1.6% of 410,000 active. HEK293 GLP-1R CRE-luciferase, luminescence, 24 h; GLP-1R form is constitutively active; also: nearly all actives have a fitted effect of over 55% in size
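Using stably transfected HEK293 (constitutively active GLP-1R, cAMP-luciferase reporter), compounds were incubated 24 hr and luciferase measured by luminescence.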
Of the large screens only hits and unclear results are named; the others gave an inactive call. The list is not random: actives were taken first. Their share in the collection is about 1.7%. Calls follow the shape of the dose curve; as a rule, active = well fitted curve in the direction sought with a large enough effect; inconclusive = small, poorly fitted or top-dose-only effect, or another doubt; inactive = no such curve, though single readings can be large; an effect the other way counts as inactive or inconclusive.

CCN(C[C@H]1N[C@@](C)(C(=O)OC)[C@H]2C(=O)N(C)C(=O)[C@@H]12)C(=O)COC	none
CCCCCCCCCCCCCCCCCCOP(=O)([O-])OC1CC[N+](C)(C)CC1	none (no result: GLP1R cytotox, GLP1R inv ag)
O=C1CSC(=S)N1c1cccnc1	none
O=C(N/N=C1\CCCCc2ccccc21)c1ccccn1	none
O=C(Nc1ccc(F)c(Cl)c1)Nc1csc2ccccc12	GLP1R cytotox inconclusive, GLP1R inv ag inconclusive
CCNC(=S)N/N=C1\CCCCc2ccccc21	GLP1R cytotox 4µM, GLP1R inv ag 3.5µM
COCCNC(=O)c1nn(-c2ccc(C)cc2)c(=O)c2c1c1ccccc1n2C	none (no result: GLP-1R agonist)
S=C1NC[C@H](CC2CCCCC2)N1CC1CCCCC1	GLP1R cytotox 5.62µM, GLP1R inv ag 4.47µM
CC(=O)N1CCN(C(=O)c2ccc3c(c2)OCCO3)CC1	none
Cc1ccccc1OCC(=O)N1N=C(C(F)(F)F)CC1(O)C(C)(C)C (stereo not drawn)	GLP1R cytotox inconclusive, GLP1R inv ag 8.9µM
COCCCNS(=O)(=O)c1cc(-c2onc(C)c2C)ccc1OC	none (no result: GLP-1R agonist)
COc1ccc(C)cc1NC(=O)CCCN1C(=O)C(c2ccccc2)Oc2cccnc21 (stereo not drawn)	GLP1R inv ag 10µM
N#CC(C#N)=C(N)CSc1cccc[n+]1[O-]	GLP1R cytotox 4.5µM, GLP1R inv ag inconclusive
CCCOc1cccc(C(=O)NCCNC(=O)c2cnccn2)c1	none
Cn1nnnc1SCCNCc1ccccc1OCc1ccccc1Cl	GLP1R cytotox inconclusive, GLP1R inv ag inconclusive
O=C(N[C@H]1CCC(=O)N([C@H](CSc2ccccc2)Cc2ccccc2)CC1)OCc1ccccc1	GLP1R inv ag inconclusive
COc1ccc(C(=O)NC2CCCN(Cc3ccc(Cl)cc3)C2)c(OC)c1 (stereo not drawn)	GLP1R inv ag 7.94µM
COc1ccc(-c2cc(-n3c(C(F)(F)F)nc4ccccc43)n(CCC#N)n2)cc1	GLP1R inv ag 10µM
[O-][n+]1ccccc1SCc1ccccc1	none
OC(CNCCc1ccc(Cl)cc1)COc1ccc2ccccc2c1 (stereo not drawn)	GLP1R cytotox inconclusive, GLP1R inv ag inconclusive
Cc1ccc2c(c1)c1c(n2CC(O)Cn2c(C)nc3ccccc32)C(=O)CCC1 (stereo not drawn)	none
Cn1c(NCCc2ccncc2)nc2cc(-c3cccc(C(F)(F)F)c3)sc2c1=O	none
COc1ccc(NC(=O)c2cc(-c3cc(F)ccc3OC)n[nH]2)c(OC)c1	GLP1R inv ag inconclusive
COc1ccc(N2CC(NC(=O)COc3ccccc3F)CC2=O)cc1OC (stereo not drawn)	none
CC1(C)C2CCC1(C)C(NC(=O)/C=C/c1ccccc1)C2 (stereo not drawn)	GLP1R inv ag 7.08µM
CCn1c(Cc2ccccc2)nnc1SCC(=O)c1c(N)n(C2CC2)c(=O)[nH]c1=O	none
O=C(CCc1ccccc1)NC1(Cc2ccccc2)CCN(CCc2cccs2)C1=O (stereo not drawn)	GLP1R inv ag 10µM
COc1cccc(N/C(SCc2ccccc2Cl)=C(/C#N)C(=O)NCc2cccs2)c1	none
CCOc1ccc(N(C)S(=O)(=O)c2c(C(=O)N3CCC(C)CC3)c(C)n(C)c2C)cc1	none (no result: GLP-1R agonist)
COc1ccc(S(=O)(=O)NCCSc2nnnn2-c2ccccc2)cc1OC	none
CSc1ccc(CN(C)CC(=O)Nc2ccccc2Br)cc1	GLP1R inv ag inconclusive
Cc1ccc(C)c(N/C(N)=N/c2nc(C)cc(C)n2)c1	GLP1R cytotox inconclusive, GLP1R inv ag 8.9µM
Cc1ccc2c(c1C)-c1c(ccc(C)c1C)C(=O)C2=O	GLP1R cytotox inconclusive, GLP1R inv ag 0.794µM
Cc1ccc(NS(=O)(=O)c2ccc(-n3cccn3)cc2)c(Br)c1	GLP1R inv ag inconclusive
CCCCN1CC(COCc2ccccc2)Oc2cccc(OCc3ccc(OC)cc3)c2S1(=O)=O (stereo not drawn)	GLP1R inv ag inconclusive
COCCNC(=O)c1cccc(OC2CCN(Cc3ccc(C(=O)OC)cc3)CC2)c1	none
Cc1cc(C)n(CCCN2C(=O)c3cccc4cccc(c34)C2=O)n1	none
Cc1ccc(NC(=O)c2ccc(=O)n(CC(=O)Nc3cc(C)cc(C)c3)n2)cc1	none (no result: GLP-1R agonist)
CC(C)=NOc1nc(N2CCOCC2)nc(N2CCOCC2)n1	none
CSc1ccccc1NC(=O)CN(C)Cc1ccc(Br)cc1	GLP1R inv ag 7.08µM
CC(=O)C[C@H](O)CC(=O)[C@@H]1OC(=O)CCCCCCCCc2ccccc21	GLP1R inv ag inconclusive
Cc1c(Br)c([N+](=O)[O-])nn1CC(=O)N1CCc2ccccc21	none
COc1ccc(S(=O)(=O)N(C)CC(=O)NCc2ccco2)cc1OC	none
O=C(OCC(F)(F)F)c1cccc(COc2ccc3ccccc3c2)c1	GLP1R inv ag 2.24µM
Cc1cccc(N2CCN(CC(=O)Nc3ccc(S(=O)(=O)N4CCOCC4)cc3)CC2)c1C	GLP1R inv ag 11µM
COCCCCC(=NOCCN)c1ccc(C(F)(F)F)cc1	none (no result: GLP1R cytotox, GLP1R inv ag)
COc1cc(NC(=O)c2ccnc(N)c2)cc(C(=O)Nc2cccc(C(F)(F)F)c2)c1	none
O=C1c2ccccc2-c2onc3ccc(NCc4ccco4)c1c23	GLP1R cytotox 11µM, GLP1R inv ag inconclusive
COc1ccc(-c2nc3ccc(NS(=O)(=O)c4ccc(Cl)cc4)cc3o2)cc1	GLP1R inv ag inconclusive (no result: GLP-1R agonist)
O=C(NNC(=O)C12CC3CC(CC(C3)C1)C2)c1ccccc1O	GLP1R inv ag inconclusive
O=C(CCN1C(=O)/C(=C\c2ccccc2)SC1=S)N1CCOCC1	GLP1R cytotox inconclusive
CC(C)(C)C(=O)NC(Nc1cccc2cccnc12)C(Cl)(Cl)Cl (stereo not drawn)	GLP1R inv ag 5µM
CC(C)C(C(=O)O)N1CCS(=O)(=O)CC1 (stereo not drawn)	none
O=C(Nc1ccccc1C(=O)Nc1ccc(Cl)cc1)c1cccnc1	none
CC(=O)c1cccc(NC(=O)c2cc(-c3ccc4c(c3)OCCO4)on2)c1	GLP1R inv ag inconclusive (no result: GLP-1R agonist)
Cc1ccc(CC(C)(O)CC(C)(O)Cc2ccc(C)cc2)cc1 (stereo not drawn)	GLP1R inv ag 10µM
O=C(NC(=S)N1CCN(c2nc(-c3ccccc3)cs2)CC1)c1cccnc1	GLP1R inv ag 8.91µM
